From PubChem BioAssay (Tox21)
Inconclusive results are not listed. Activity calls are given as the source filed them. Unless noted, calls come from the whole dose curve.

What was measured:
[1] = Nuclear factor erythroid 2-related factor 2/antioxidant responsive element (Nrf2/ARE) small molecule agonists: qHTS cell viability counter screen in human keratinocytes (AID 1919968; active = well fitted curve in the direction sought with a large enough effect in the repeat runs; an effect the other way counts as inactive or inconclusive; note: nearly all actives have a fitted effect of over 55% in size)
In short: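 KeratinoSens cells (HaCaT keratinocytes stably carrying an ARE-luciferase reporter) were seeded at 1,500 cells/well and rested 5 h at 37 C/5% CO2. They were then exposed to compounds in DMSO for 23 h. Viability was read by CellTiter-Fluor fluorescence after 1 h.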

[2] = Nuclear factor erythroid 2-related factor 2/antioxidant responsive element (Nrf2/ARE) small molecule agonists: luciferase reporter gene qHTS assay in human keratinocytes (AID 1919969); note: nearly all actives have a fitted effect of over 35% in size
[3] = molecular target: Gonadotropin-releasing hormone receptor (Homo sapiens) (UniProt P30968); assay: Human gonadotropin-releasing hormone receptor (GnRHR) small molecule agonists, calcium flux assay in GnRHR-HEK293 cells (AID 1920063); note: nearly all actives have a fitted effect of over 35% in size
In short: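 HEK293 cells stably expressing human GnRHR were plated 18 h at 37 °C, loaded with calcium dye 1 h at 37 °C, then given compound in agonist mode; fluorescence (Ex/Em 480/540) read kinetically for 3 min at 1 s intervals.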

[4] = molecular target: KiSS-1 receptor (Homo sapiens) (UniProt Q969F8); assay: Human kisspeptin (KISS1R) small molecule agonists, calcium flux assay in KISS1R-HEK293 cells (AID 1920064; active = well fitted curve in the direction sought with a large enough effect in the repeat runs; an effect the other way counts as inactive or inconclusive)
In short: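 HEK293 cells stably expressing human KISS1R were plated 18 h at 37 °C, loaded with calcium dye for 1 h at 37 °C, then given compound by pin tool. Fluorescence (Ex/Em 480/540) was read kinetically for 3 min.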

[5] = G protein-coupled receptor (GPCR) small molecule agonists, calcium flux assay: HEK293 wild type cell line counter screen (AID 1920065)
In short: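 Cells were plated and cultured 18 h at 37 C/5% CO2, then loaded with calcium dye for 1 h at 37 C. Compounds in DMSO were pin-transferred in agonist mode, and fluorescence (Ex/Em 480/540) was read kinetically for 3 min at 1 s intervals.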

[6] = p53 small molecule agonists, cell-based qHTS assay with human liver microsomes: qHTS cell viability counter screen (AID 1963579); note: nearly all actives have a fitted effect of over 45% in size
In short: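 In this multiplexed counter screen, the reporter plates were subsequently treated with CellTiter-Glo so that cell viability, reflected by luminescence, could be recorded for p53RE-bla cells dosed 16 h with compounds under microsomal activation (HLM and NADPH).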

[7] = p53 small molecule agonists, cell-based qHTS assay with rat liver microsomes: qHTS cell viability counter screen (AID 1963580); note: nearly all actives have a fitted effect of over 45% in size
In short: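 Viability is assessed in parallel with the p53 reporter read: HCT-116 p53RE-bla cells receive compounds plus rat microsomes and NADPH (0.5 mg/mL final apiece), incubate 16 h at 37 C, and then CellTiter-Glo luminescence is recorded.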

[8] = p53 small molecule agonists, cell-based qHTS assay: qHTS cell viability counter screen (AID 1963581); note: nearly all actives have a fitted effect of over 45% in size
In short: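 p53RE-bla HCT-116 cells were exposed to compounds for 16 h at 37 C; after the beta-lactamase FRET read in the same wells, CellTiter-Glo was added and luminescence (intracellular ATP) read after 30 min at room temperature.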

[9] = molecular target: 5-hydroxytryptamine receptor 2A (Homo sapiens) (UniProt P28223); assay: 5-hydroxytryptamine receptor 2A (HTR2A) small molecule antagonists, cell-based qHTS assay (AID 1963586); note: nearly all actives have a fitted effect of over 45% in size
In short: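 Antagonist-mode intracellular calcium assay: DOI (4 nM) added after 5 min compound pre-incubation at room temperature to dye-loaded HTR2A-CHO cells. Fluorescence followed for 3 min, sampled every second.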

[10] = molecular target: 5-hydroxytryptamine receptor 2A (Homo sapiens) (UniProt P28223); assay: 5-hydroxytryptamine receptor 2A (HTR2A) small molecule agonists, cell-based qHTS assay (AID 1963587); note: nearly all actives have a fitted effect of over 30% in size
In short: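 CHO cells stably expressing human HTR2A, plated 18 h, loaded with calcium dye 1 h at 37 C. Agonist mode: compounds added and intracellular calcium fluorescence recorded kinetically for 2 min at 1 sec intervals.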

[11] = molecular target: Muscarinic acetylcholine receptor M1 (Homo sapiens) (UniProt P11229); assay: Cholinergic receptor muscarinic 1 (CHRM1) small molecule antagonists, cell-based qHTS assay (AID 1963588); note: nearly all actives have a fitted effect of over 40% in size
In short: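 CHRM1-CHO calcium-flux assay, antagonist mode. Cells were seeded 18 h, dye-loaded 1 h at 37 C and given compound for 5 min at RT, then acetylcholine was added at 50nM. FDSS fluorescence was read 3 min; 15 concentrations, three runs.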

[12] = molecular target: Muscarinic acetylcholine receptor M1 (Homo sapiens) (UniProt P11229); assay: Cholinergic receptor muscarinic 1 (CHRM1) small molecule agonists, cell-based qHTS assay (AID 1963589); note: nearly all actives have a fitted effect of over 35% in size
In short: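 CHO cells stably expressing human CHRM1, seeded 18 h at 37 C/5% CO2, dye-loaded 1 h at 37 C, then given compound in agonist mode; intracellular calcium fluorescence read kinetically at 1 s intervals. Fifteen concentrations, three independent runs.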

[13] = cAMP Responsive Elements (CRE) small molecule agonists, cell-based qHTS assay (AID 1963590)
In short: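 CRE-bla HEK 293T cells in DMEM with 10% dialyzed FBS, NEAA, pyruvate and 25 mM HEPES were plated 18 h at 37 C/5% CO2, then exposed to compounds in DMSO for 3 h before LiveBLAzer B/G FRET substrate addition.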

[14] = cAMP Responsive Elements (CRE) small molecule antagonists, cell-based qHTS assay (AID 1963591; active = well fitted inhibition curve with a large enough effect in the signal ratio in the repeat runs, not every such curve was filed as active; the % refers to the signal ratio)
In short: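 CRE-bla HEK293T cells were plated 18 h at 37 °C/5% CO2, pinned with compound in DMSO, then stimulated with NKH477 at 0.25 uM final for 3 h. LiveBLAzer B/G FRET substrate was added and plates incubated 2 h at room temperature.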

[15] = molecular target: Beta-2 adrenergic receptor (Homo sapiens) (UniProt P07550); assay: Adrenergic beta2 receptor (ADRB2) small molecule antagonists, cell-based qHTS assay (AID 1963592); note: series mostly up to about 92 µM; nearly all actives have a fitted effect of over 50% in size
In short: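 Cells (CHO, stable ADRB2 overexpression) incubated 18-20hr at 37C; compounds added from DMSO; agonist mix (1nM isoproterenol, 100uM IBMX, 25uM Ro-20-1724) added; 0.5hr RT; d2-cAMP and anti-cAMP-cryptate added; 1hr RT; 665/615 nm read.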

[16] = molecular target: Beta-2 adrenergic receptor (Homo sapiens) (UniProt P07550); assay: Adrenergic beta2 receptor (ADRB2) small molecule agonists, cell-based qHTS assay (AID 1963593);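 note: CHO cells stably overexpressing human ADRB2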
In short: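 CHO cells stably over-expressing ADRB2 were plated overnight at 37C, then dosed with compounds plus a stimulation mix containing 100uM IBMX and 25uM Ro-20-1724 for 0.5hr at room temperature. cAMP was measured by HTRF competition, 1hr.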

[17] = molecular target: D(2) dopamine receptor (Homo sapiens) (UniProt P14416); assay: Dopamine D2 receptor (DRD2) small molecule agonists, cell-based qHTS assay (AID 1963594); note: nearly all actives have a fitted effect of over 35% in size
In short: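 HEK293 cells stably expressing human DRD2, pre-treated with PDE inhibitor Ro20-1724 (0.1 mM final) and compound 10 min at room temperature, then stimulated with NKH477 (200nM […]) for 30 min. cAMP read by HTRF (665/620 nm).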

[18] = molecular target: D(2) dopamine receptor (Homo sapiens) (UniProt P14416); assay: Dopamine D2 receptor (DRD2) small molecule antagonists, cell-based qHTS assay (AID 1963595; active = well fitted inhibition curve with a large enough effect in the signal ratio in the repeat runs, with a control signal flat; the % refers to the signal ratio)
In short: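 HEK293 cells stably expressing DRD2, preincubated with 0.1 mM Ro20-1724 and compounds 10 min, were stimulated with 200 nM NKH477 plus 12 nM quinpirole for 30 min at room temperature; cAMP measured by HTRF (665/620 nm).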
% is set by controls: 0 for no effect and ±100 for the full control effect.

Chain of D(2) dopamine receptor (Homo sapiens) (P14416 whole entry, looked up): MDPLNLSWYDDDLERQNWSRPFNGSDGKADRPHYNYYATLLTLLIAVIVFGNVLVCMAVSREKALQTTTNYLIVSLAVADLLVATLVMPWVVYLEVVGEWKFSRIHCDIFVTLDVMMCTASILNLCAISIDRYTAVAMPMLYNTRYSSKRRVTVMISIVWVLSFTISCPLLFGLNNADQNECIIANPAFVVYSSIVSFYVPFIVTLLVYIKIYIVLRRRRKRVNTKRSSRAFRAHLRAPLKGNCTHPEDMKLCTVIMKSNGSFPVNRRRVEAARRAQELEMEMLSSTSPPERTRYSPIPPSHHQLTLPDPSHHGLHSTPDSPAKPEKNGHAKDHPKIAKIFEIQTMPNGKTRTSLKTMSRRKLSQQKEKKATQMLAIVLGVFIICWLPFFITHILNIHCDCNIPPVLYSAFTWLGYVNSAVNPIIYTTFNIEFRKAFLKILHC
Chain of 5-hydroxytryptamine receptor 2A (Homo sapiens) (P28223 whole entry, looked up): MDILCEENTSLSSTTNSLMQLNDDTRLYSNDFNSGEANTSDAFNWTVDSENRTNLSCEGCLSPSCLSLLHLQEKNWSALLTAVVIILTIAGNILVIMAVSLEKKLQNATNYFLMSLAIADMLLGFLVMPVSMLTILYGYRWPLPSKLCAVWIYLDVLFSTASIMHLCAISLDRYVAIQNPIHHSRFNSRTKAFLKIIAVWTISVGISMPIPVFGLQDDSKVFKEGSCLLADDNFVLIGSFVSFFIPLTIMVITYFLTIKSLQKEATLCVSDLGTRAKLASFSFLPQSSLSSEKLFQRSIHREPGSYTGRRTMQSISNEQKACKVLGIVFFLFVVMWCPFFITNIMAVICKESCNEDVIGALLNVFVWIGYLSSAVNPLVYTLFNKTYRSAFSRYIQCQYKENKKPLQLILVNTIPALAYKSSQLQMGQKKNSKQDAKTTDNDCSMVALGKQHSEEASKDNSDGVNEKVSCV
Chain of Muscarinic acetylcholine receptor M1 (Homo sapiens) (P11229 whole entry, looked up): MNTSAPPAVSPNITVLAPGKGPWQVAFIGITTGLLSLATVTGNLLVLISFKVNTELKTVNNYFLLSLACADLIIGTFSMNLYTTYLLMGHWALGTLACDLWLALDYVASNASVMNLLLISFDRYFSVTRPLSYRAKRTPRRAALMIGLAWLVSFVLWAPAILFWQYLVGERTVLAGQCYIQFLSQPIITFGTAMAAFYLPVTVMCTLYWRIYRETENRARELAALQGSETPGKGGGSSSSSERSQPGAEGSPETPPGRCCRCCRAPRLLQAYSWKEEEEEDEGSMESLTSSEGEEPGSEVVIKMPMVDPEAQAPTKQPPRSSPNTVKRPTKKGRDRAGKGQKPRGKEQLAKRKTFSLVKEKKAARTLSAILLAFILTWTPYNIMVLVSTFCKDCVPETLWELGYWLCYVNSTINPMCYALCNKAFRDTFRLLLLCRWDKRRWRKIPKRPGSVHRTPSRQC
Chain of KiSS-1 receptor (Homo sapiens) (Q969F8 whole entry, looked up): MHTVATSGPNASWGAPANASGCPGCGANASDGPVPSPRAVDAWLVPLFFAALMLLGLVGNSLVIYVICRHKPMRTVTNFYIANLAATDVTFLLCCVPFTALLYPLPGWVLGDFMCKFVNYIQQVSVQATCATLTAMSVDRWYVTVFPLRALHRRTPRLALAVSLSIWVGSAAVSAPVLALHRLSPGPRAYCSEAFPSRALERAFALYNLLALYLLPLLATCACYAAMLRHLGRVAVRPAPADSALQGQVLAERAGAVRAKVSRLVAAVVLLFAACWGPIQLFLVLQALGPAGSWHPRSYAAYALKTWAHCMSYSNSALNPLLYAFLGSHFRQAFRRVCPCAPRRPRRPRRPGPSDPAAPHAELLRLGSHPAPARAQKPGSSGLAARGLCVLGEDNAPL
Chain of Beta-2 adrenergic receptor (Homo sapiens) (P07550 whole entry, looked up): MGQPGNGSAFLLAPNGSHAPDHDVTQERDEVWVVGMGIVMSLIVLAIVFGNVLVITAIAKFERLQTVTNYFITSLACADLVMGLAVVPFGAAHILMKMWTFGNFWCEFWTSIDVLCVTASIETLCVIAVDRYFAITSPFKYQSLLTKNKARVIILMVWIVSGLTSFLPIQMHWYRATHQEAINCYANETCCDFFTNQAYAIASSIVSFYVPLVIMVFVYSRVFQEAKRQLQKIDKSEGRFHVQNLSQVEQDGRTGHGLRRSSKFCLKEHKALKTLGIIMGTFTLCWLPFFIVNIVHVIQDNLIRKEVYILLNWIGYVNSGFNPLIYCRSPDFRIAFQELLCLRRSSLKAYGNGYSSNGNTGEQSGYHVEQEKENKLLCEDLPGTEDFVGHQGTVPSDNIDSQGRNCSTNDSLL
Chain of Gonadotropin-releasing hormone receptor (Homo sapiens) (P30968 whole entry, looked up): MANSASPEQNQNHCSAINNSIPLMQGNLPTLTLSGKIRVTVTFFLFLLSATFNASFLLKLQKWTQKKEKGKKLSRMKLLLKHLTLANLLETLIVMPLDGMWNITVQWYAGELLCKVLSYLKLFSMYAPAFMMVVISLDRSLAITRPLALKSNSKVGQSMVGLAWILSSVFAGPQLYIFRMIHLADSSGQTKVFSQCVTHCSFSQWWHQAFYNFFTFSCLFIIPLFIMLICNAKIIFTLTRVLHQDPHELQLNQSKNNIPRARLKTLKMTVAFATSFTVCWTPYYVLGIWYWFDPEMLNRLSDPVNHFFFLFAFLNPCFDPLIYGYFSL

CC(C)(C)C(=O)CCc1ccc(Cl)cc1
inactive: Potency [1] | Potency [2] | Potency [3] | Potency [4] | Potency [5] | Potency [6] | Potency [7] | Potency [8] | Potency [9] | Potency [10] | Potency [11] | Potency [12] | Potency [13] | Potency [14] | Potency [15] | Potency [16] | Potency [17] | Potency [18]

CCCCCCC(=O)c1ccccc1
inactive: Potency [1] | Potency [2] | Potency [3] | Potency [4] | Potency [5] | Potency [6] | Potency [7] | Potency [8] | Potency [9] | Potency [10] | Potency [11] | Potency [12] | Potency [13] | Potency [14] | Potency [15] | Potency [16] | Potency [17] | Potency [18]

O=C(O)c1c(Cl)ccc(Cl)c1Cl
inactive: Potency [1] | Potency [2] | Potency [3] | Potency [4] | Potency [5] | Potency [6] | Potency [7] | Potency [8] | Potency [9] | Potency [10] | Potency [11] | Potency [12] | Potency [13] | Potency [14] | Potency [15] | Potency [16] | Potency [17] | Potency [18]

CCN(CC)CC1CCCCN1CC(=O)N1c2ccccc2C(=O)Nc2cccnc21 (configuration not stated)
inactive: Potency [1] | Potency [2] | Potency [3] | Potency [4] | Potency [5] | Potency [6] | Potency [7] | Potency [8] | Potency [9] | Potency [10] | Potency [11] | Potency [12] | Potency [13] | Potency [14] | Potency [15] | Potency [16] | Potency [17] | Potency [18]

C=C(C)C(=O)OCc1ccccc1
inactive: Potency [1] | Potency [2] | Potency [3] | Potency [4] | Potency [5] | Potency [6] | Potency [7] | Potency [8] | Potency [9] | Potency [10] | Potency [11] | Potency [12] | Potency [13] | Potency [14] | Potency [15] | Potency [16] | Potency [17] | Potency [18]

CCO[Si](CCC1CCC2OC2C1)(OCC)OCC (configuration not stated)
inactive: Potency [1] | Potency [2] | Potency [3] | Potency [4] | Potency [5] | Potency [6] | Potency [7] | Potency [8] | Potency [9] | Potency [10] | Potency [11] | Potency [12] | Potency [13] | Potency [14] | Potency [15] | Potency [16] | Potency [17] | Potency [18]

C=Cc1ccc(C(C)(C)C)cc1
inactive: Potency [1] | Potency [2] | Potency [3] | Potency [4] | Potency [5] | Potency [6] | Potency [7] | Potency [8] | Potency [9] | Potency [10] | Potency [11] | Potency [12] | Potency [13] | Potency [14] | Potency [15] | Potency [16] | Potency [17] | Potency [18]

CC(O)CC(C)O (configuration not stated)
inactive: Potency [1] | Potency [2] | Potency [3] | Potency [4] | Potency [5] | Potency [6] | Potency [7] | Potency [8] | Potency [9] | Potency [10] | Potency [11] | Potency [12] | Potency [13] | Potency [14] | Potency [15] | Potency [16] | Potency [17] | Potency [18]

Cc1[nH]c(C)c(Cl)c(=O)c1Cl
inactive: activity change, negative = cytotoxicity [1] 5.34% [at 19 µM] | activity, positive = activation [2] 3.75% [at 19 µM] | activity change [3] -0.0007% [at 11.8 µM, stronger effect = higher value] | activation [4] -1.04% [at 15.8 µM] | activation [5] -1.57% [at 11.8 µM] | activity change, negative = cytotoxicity [6] -0.426% [at 13.5 µM] | activity change, negative = cytotoxicity [7] 4.54% [at 13.5 µM] | activity change, negative = cytotoxicity [8] 15.4% [at 13.5 µM] | activity, negative = inhibition [9] 81.1% [at 12.7 µM] | activation [10] -10% [at 15.9 µM] | activity, negative = inhibition [11] 9.6% [at 12.6 µM] | activation [12] 0.215% [at 15.8 µM] | activation [13] -0.819% [at 19 µM] | activity change, negative = inhibition [14] -0.412% [at 18.9 µM] | activity change, negative = inhibition [15] -0.0462% [at 19 µM] | activation [16] 13.3% [at 19 µM] | activation [17] -3.57% [at 19 µM] | activity change, negative = inhibition [18] 7.52% [at 18.9 µM]

Cc1ccc(Br)cc1
inactive: Potency [1] | Potency [2] | Potency [3] | Potency [4] | Potency [5] | Potency [6] | Potency [7] | Potency [8] | Potency [9] | Potency [10] | Potency [11] | Potency [12] | Potency [13] | Potency [14] | Potency [15] | Potency [17]

Nc1cccc(O)c1
inactive: Potency [1] | Potency [2] | Potency [3] | Potency [4] | Potency [5] | Potency [6] | Potency [7] | Potency [8] | Potency [9] | Potency [10] | Potency [11] | Potency [12] | Potency [13] | Potency [14] | Potency [15] | Potency [16] | Potency [17] | Potency [18]

C[C@H](NC(CCc1ccccc1)C(=O)O)C(=O)N1CCC[C@H]1C(=O)O (some centres not stated)
inactive: Potency [1] | Potency [2] | Potency [3] | Potency [4] | Potency [5] | Potency [6] | Potency [7] | Potency [8] | Potency [9] | Potency [10] | Potency [11] | Potency [12] | Potency [13] | Potency [14] | Potency [15] | Potency [16] | Potency [17] | Potency [18]

CC(=O)Nc1ccc(OC(=O)c2ccccc2OC(C)=O)cc1
inactive: Potency [1] | Potency [2] | Potency [3] | Potency [4] | Potency [5] | Potency [6] | Potency [7] | Potency [8] | Potency [9] | Potency [10] | Potency [11] | Potency [12] | Potency [13] | Potency [14] | Potency [15] | Potency [16] | Potency [17] | Potency [18]

Cc1nnc(SCC2=C(C(=O)O)N3C(=O)[C@@H](NC(=O)Cn4cnnn4)[C@H]3SC2)s1
inactive: Potency [1] | Potency [2] | Potency [3] | Potency [4] | Potency [5] | Potency [6] | Potency [7] | Potency [8] | Potency [9] | Potency [10] | Potency [11] | Potency [12] | Potency [13] | Potency [14] | Potency [15] | Potency [16] | Potency [17] | Potency [18]

CC(C)CCOCc1ccccc1
inactive: Potency [1] | Potency [2] | Potency [3] | Potency [4] | Potency [5] | Potency [6] | Potency [7] | Potency [8] | Potency [9] | Potency [10] | Potency [11] | Potency [12] | Potency [13] | Potency [14] | Potency [15] | Potency [16] | Potency [17]
